The target in assay [1] is Glucocorticoid receptor (Homo sapiens) (UniProt P04150). In words: ATG_GR_TRANS: Attagene TRANS-FACTORIAL HepG2 Assay for human Glucocorticoid Receptor (GR) (AID 2282978; active = hit-call score of the fitted dose curve at least 0.9, where 1 is the maximum;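 note: activators score as hits since higher reporter transcript over DMSO is fitted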). Conditions: HepG2 Attagene TRANS GR reporter, mRNA transcription. In a few lines: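 Exogenous NR-GAL4 fusion activity was assessed through induced GAL4-UAS reporter transcripts in transfected human HepG2 cells, quantified after 24 h by RT-PCR and fluorescent capillary electrophoresis with DMSO as baseline.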

Assay [2] concerns the target Bile acid receptor (Homo sapiens) (UniProt Q96RI1). As to the kind of experiment: ATG_FXR_TRANS: Attagene TRANS-FACTORIAL HepG2 Assay for Farnesoid X Receptor (FXR) (AID 2282979; active = hit-call score of the fitted dose curve at least 0.9, where 1 is the maximum;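 note: hits raise reporter mRNA above DMSO so AC50 marks FXR activation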). Conditions: HepG2 Attagene TRANS FXR-GAL4 reporter transcription. In a few lines:
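Reporter transcripts from transfected HepG2 cells were measured 24 h after dosing, using RT-PCR with capillary electrophoresis of 6-FAM-labelled fragments. The read-out reflects activity of exogenous FXR-Gal4 chimera on GAL4-UAS units, with induction relative to DMSO.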

Assay [3] deals with Oxysterols receptor LXR-alpha (Homo sapiens) (UniProt Q13133). In words: ATG_LXRa_TRANS: Attagene TRANS-FACTORIAL HepG2 Assay for human Liver X Receptor alpha (LXRa) (AID 2282980; active = hit-call score of the fitted dose curve at least 0.9, where 1 is the maximum). Conditions: HepG2 Attagene TRANS reporter, LXRa transactivation. In a few lines:
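Chemical-induced reporter mRNA measured by RT-PCR with fluorescent labelling and capillary electrophoresis after 24 h dosing of transiently transfected HepG2 cells expressing exogenous NR-Gal4 chimeras; increases scored against DMSO baseline.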

Assay [4] in a line: ATG_M_06_TRANS: Attagene TRANS-FACTORIAL HepG2 Assay for M06 Transcription Factor (Internal Marker) (AID 2282983; active = hit-call score of the fitted dose curve at least 0.9, where 1 is the maximum). Conditions: HepG2 Attagene TRANS M06 internal marker reporter. In a few lines:
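Cells: HepG2, transient multi-reporter transfection. Exposure: 24 h. Detection: RT-PCR, 6-FAM labelling, HpaI digestion (2 h, 37 °C), capillary electrophoresis. Baseline: DMSO.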

Assay [5] is described as follows: ATG_M_32_TRANS: Attagene TRANS-FACTORIAL HepG2 Assay for M32 Transcription Factor (Internal Marker) (AID 2282984; active = hit-call score of the fitted dose curve at least 0.9, where 1 is the maximum;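 note: transcript level of a background control reporter unit measured by RT-PCR and capillary electrophoresis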). The settings on record: HepG2 Attagene TRANS M32 internal marker reporter. Put shortly:
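Capillary electrophoresis of 6-FAM-labelled reporter fragments gives the signal; data fitted for gain over DMSO negative control. Source: HepG2 cells bearing transient multiple reporter transcription units, 24 h exposure.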

Assay [6] deals with Nuclear receptor subfamily 4 group A member 2 (Homo sapiens) (UniProt P43354). As to the kind of experiment: ATG_NURR1_TRANS: Attagene TRANS-FACTORIAL HepG2 Assay for human Nuclear Receptor Related Protein 1 (NURR1) (AID 2282985; active = hit-call score of the fitted dose curve at least 0.9, where 1 is the maximum). Conditions: HepG2 Attagene TRANS reporter, mRNA readout. In a few lines:
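HepG2 / transient MRTU transfection / 24 h compound exposure / RT-PCR + CE fluorescence of reporter mRNA / gain-of-signal vs DMSO.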

In assay [7] the target is Transcriptional activator Myb (Homo sapiens) (UniProt P10242). In words: ATG_Myb_CIS: Attagene CIS-FACTORIAL HepG2 Assay for human Myeloblastosis (Myb) Proto-Oncogene Transcription Factor (AID 2282986). Conditions: HepG2 Attagene CIS-FACTORIAL Myb reporter transcription; actives raise or lower the signal. In a few lines: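 In this HepG2 transient-transfection format, cis-regulated reporter mRNA is quantified 24 h post-dosing by RT-PCR with capillary electrophoresis, fitted bidirectionally to DMSO baseline.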

Assay [8] concerns the target Nuclear respiratory factor 1 (Homo sapiens) (UniProt Q16656). In words: ATG_NRF1_CIS: Attagene CIS-FACTORIAL HepG2 Assay for human Nuclear Respiratory Factor 1 (NRF1) Orphan Gene (AID 2282987). Conditions: HepG2 NRF1 cis-element reporter, Attagene multiplex; actives raise or lower the signal. Put shortly:
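Using DMSO as baseline, gain- or loss-of-signal was fitted for reporter mRNA levels in HepG2 cells transiently transfected with cis-regulated reporter units. Samples were taken 24 h after dosing and read by RT-PCR with capillary electrophoresis.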

A short description of assay [9]: ATG_NFI_CIS: Attagene CIS-FACTORIAL HepG2 Assay for human Nuclear Factor I (NFI) (AID 2282989). The settings on record: HepG2 cis-regulatory reporter, NFI response element transcription; actives raise or lower the signal. In a few lines: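 Transient MRTU transfection of HepG2 → 24 h chemical dosing → total RNA, oligo(dT) RT → PCR, 6-FAM primer extension, HpaI cut → capillary electrophoresis. Endpoint fitted bidirectionally relative to DMSO.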

The target in assay [10] is Myc proto-oncogene protein (Homo sapiens) (UniProt P01106). As to the kind of experiment: ATG_Myc_CIS: Attagene CIS-FACTORIAL HepG2 Assay for human Myelocytomatosis (Myc) Proto-Oncogene Transcription Factor (AID 2282990). The settings on record: HepG2, Attagene cis-reporter transcription factor activity; actives raise or lower the signal. In a few lines: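 Read-out: fluorescent reporter mRNA fragments resolved by capillary electrophoresis after RT-PCR. Human HepG2 liver cells carried transfected cis-element reporter units and were dosed for 24 h. Gain or loss of signal fitted relative to DMSO baseline.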

Assay [11] in a line: ATG_NF_kB_CIS: Attagene CIS-FACTORIAL HepG2 Assay for human Nuclear Factor Kappa B (NF-kB) (AID 2282991). The settings on record: HepG2 Attagene cis-factorial NF-kB reporter mRNA; actives raise or lower the signal. Put shortly:
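Endpoint from a 52-component multiplexed HepG2 reporter panel: cis-regulated transcription units transiently transfected, 24 h dosing, reporter mRNA quantified by RT-PCR and capillary electrophoresis, scored as increase or decrease against DMSO.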

Assay [12] is described as follows: ATG_NRF2_ARE_CIS: Attagene CIS-FACTORIAL HepG2 Assay for human Nuclear Factor Erythroid 2 Related Factor 2 (NFR2) response to Antioxidant Response Elements (ARE) (AID 2282992).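 For AC50: reporter mRNA level measured by RT-PCR and capillary electrophoresis fluorescence.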 Conditions: HepG2 Attagene ARE/NRF2 reporter, transcription factor activity; actives raise or lower the signal. In a few lines: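 HepG2 cells transiently transfected with multiplexed cis-regulated reporter transcription units measure endogenous transcription factor activity. Reporter mRNA at 24 h is quantified by RT-PCR, fluorescent labelling and capillary electrophoresis, with bidirectional fitting relative to DMSO.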

A short description of assay [13]: ATG_Oct_MLP_CIS: Attagene CIS-FACTORIAL HepG2 Assay for human Octamer-Binding Transcription Factor (Oct) (AID 2282993). Conditions: HepG2 Attagene cis-factorial Oct reporter, mRNA; actives raise or lower the signal. In a few lines: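 Transient MRTU transfection of HepG2 → 24 h compound treatment → RNA isolation, reverse transcription, PCR → 6-FAM primer extension, HpaI digest → capillary electrophoresis. Activity fitted both directions against DMSO.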

Assay [14] addresses Cellular tumor antigen p53 (Homo sapiens) (UniProt P04637). As to the kind of experiment: ATG_p53_CIS: Attagene CIS-FACTORIAL HepG2 Assay for human p53 Transcription Factor (AID 2282994). Conditions: HepG2 p53 cis-element reporter, Attagene mRNA; actives raise or lower the signal. Put shortly: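 HepG2 cells transiently transfected with multiplexed cis-regulated reporter transcription units read endogenous TF activity. After 24 h compound exposure, reporter mRNA was quantified by RT-PCR, fluorescent labelling, HpaI digestion and capillary electrophoresis; bidirectional fits versus DMSO baseline.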

A short description of assay [15]: BSK_3C_TissueFactor: BioMAP Diversity Plus: 3C Assay for Tissue Factor Biomarker Activity (AID 2282997). The settings on record: BioMAP 3C HUVEC, tissue factor biomarker readout; actives raise or lower the signal. Put shortly:
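Dosing of human umbilical vein endothelial cells preceded a 24 h incubation. Tissue Factor was then read by ELISA, with increases and decreases both scored relative to DMSO controls.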

Assay [16] can be described thus: BSK_3C_VCAM1: BioMAP Diversity Plus: 3C Assay for Vascular cell adhesion molecule 1 (VCAM1) Biomarker Activity (AID 2282999). Conditions: BioMAP 3C HUVEC, VCAM1 ELISA, cytokine-stimulated; actives raise or lower the signal. Put shortly: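 Human umbilical vein endothelial cells (3C system), biomarker read by ELISA 24 h after dosing; bidirectional fit against DMSO baseline. Cytotoxicity tracked by SRB total-protein staining in parallel cultures at biomarker time.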
For orientation: ELISA stands for enzyme-linked immunosorbent assay.

Assay [17] can be described thus: BSK_4H_Eotaxin3: BioMAP Diversity Plus: 4H Assay for Eotaxin 3 Biomarker Activity (AID 2283000).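 For outcome: CCL26 protein level quantified by ELISA in parallel with SRB cytotoxicity check.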 The settings on record: primary human endothelial cells (HUVEC); actives raise or lower the signal. In a few lines:
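Human umbilical vein endothelial cells (BSK_4H system) dosed with test chemical; Eotaxin-3 (CCL26) measured by ELISA 24 h after dosing. Bidirectional curve fitting relative to DMSO negative control as baseline.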

The target in assay [18] is human Peroxisome Proliferator-activated Receptor alpha (PPARa), PPARA (gene 5465) (UniProt Q07869). In words: ATG_PPARa_TRANS: Attagene TRANS-FACTORIAL HepG2 Assay for human Peroxisome Proliferator-activated Receptor alpha (PPARa) (AID 2283001; active = hit-call score of the fitted dose curve at least 0.9, where 1 is the maximum). In a few lines:
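Measures transcriptional activity of an exogenous chimeric PPARa-Gal4 protein in transiently transfected HepG2 cells after 24 h dosing. Reporter mRNA quantified via RT-PCR and capillary electrophoresis; DMSO served as negative control.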

The target in assay [19] is Oxysterols receptor LXR-beta (Homo sapiens) (UniProt P55055). In words: ATG_LXRb_TRANS: Attagene TRANS-FACTORIAL HepG2 Assay for human Liver X Receptor beta (LXRb) (AID 2282981; active = hit-call score of the fitted dose curve at least 0.9, where 1 is the maximum). Conditions: HepG2 Attagene TRANS GAL4-LXRb reporter, mRNA. In a few lines: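 Gain-of-signal mRNA reporter endpoint, DMSO as negative control. Transiently transfected HepG2 cells carrying the NR-Gal4 chimera and GAL4-UAS reporter units were treated 24 h; transcripts quantified by RT-PCR and capillary electrophoresis fluorescence.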

Assay [20] in a line: BSK_3C_uPAR: BioMAP Diversity Plus: 3C Assay for Urokinase-type plasminogen activator receptor (uPAR) Biomarker Activity (AID 2282998). Conditions: BioMAP 3C HUVEC, uPAR biomarker ELISA; actives raise or lower the signal. In a few lines: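 ELISA readout of uPAR on human vascular endothelium (umbilical vein primary cells), taken 24 h after chemical dosing. Increases and decreases are both fitted relative to DMSO vehicle.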

Inconclusive results are not listed. Active and inactive are the calls of the source. Rule for the calls, unless noted: active = hit-call score of the fitted dose curve at least 0.9, where 1 is the maximum; inactive = score below 0.9.

Sequence of Nuclear receptor subfamily 4 group A member 2 (Homo sapiens) (P43354 whole entry, looked up): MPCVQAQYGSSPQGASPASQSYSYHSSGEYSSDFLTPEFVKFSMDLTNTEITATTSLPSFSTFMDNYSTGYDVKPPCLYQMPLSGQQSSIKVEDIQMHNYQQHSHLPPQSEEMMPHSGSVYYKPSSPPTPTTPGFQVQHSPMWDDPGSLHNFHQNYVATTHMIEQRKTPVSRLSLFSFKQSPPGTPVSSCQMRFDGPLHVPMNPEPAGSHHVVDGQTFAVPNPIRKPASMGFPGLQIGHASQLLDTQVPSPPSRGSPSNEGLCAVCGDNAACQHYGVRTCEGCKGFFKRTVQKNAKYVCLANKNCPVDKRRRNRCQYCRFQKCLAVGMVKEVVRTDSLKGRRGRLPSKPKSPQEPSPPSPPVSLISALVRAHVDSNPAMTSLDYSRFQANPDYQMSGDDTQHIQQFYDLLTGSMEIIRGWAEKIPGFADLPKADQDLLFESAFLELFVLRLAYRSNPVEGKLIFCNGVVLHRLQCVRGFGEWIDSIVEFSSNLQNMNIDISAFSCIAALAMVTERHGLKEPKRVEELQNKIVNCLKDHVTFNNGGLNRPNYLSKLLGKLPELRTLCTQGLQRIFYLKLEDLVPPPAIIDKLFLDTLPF
Sequence of Myc proto-oncogene protein (Homo sapiens) (P01106 whole entry, looked up, the tested form may be a part): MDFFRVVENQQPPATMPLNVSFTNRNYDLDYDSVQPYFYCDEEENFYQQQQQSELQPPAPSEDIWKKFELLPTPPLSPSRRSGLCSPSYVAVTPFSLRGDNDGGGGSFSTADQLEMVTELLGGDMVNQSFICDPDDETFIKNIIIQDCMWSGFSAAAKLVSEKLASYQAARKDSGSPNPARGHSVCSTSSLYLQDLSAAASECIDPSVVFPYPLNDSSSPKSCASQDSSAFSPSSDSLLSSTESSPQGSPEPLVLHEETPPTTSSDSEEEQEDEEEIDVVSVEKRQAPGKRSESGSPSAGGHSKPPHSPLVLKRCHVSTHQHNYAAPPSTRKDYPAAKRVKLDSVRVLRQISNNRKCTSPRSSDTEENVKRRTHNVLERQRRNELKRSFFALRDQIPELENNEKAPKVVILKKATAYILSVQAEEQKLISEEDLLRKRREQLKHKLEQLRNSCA
Sequence of Oxysterols receptor LXR-alpha (Homo sapiens) (Q13133 whole entry, looked up, the tested form may be a part): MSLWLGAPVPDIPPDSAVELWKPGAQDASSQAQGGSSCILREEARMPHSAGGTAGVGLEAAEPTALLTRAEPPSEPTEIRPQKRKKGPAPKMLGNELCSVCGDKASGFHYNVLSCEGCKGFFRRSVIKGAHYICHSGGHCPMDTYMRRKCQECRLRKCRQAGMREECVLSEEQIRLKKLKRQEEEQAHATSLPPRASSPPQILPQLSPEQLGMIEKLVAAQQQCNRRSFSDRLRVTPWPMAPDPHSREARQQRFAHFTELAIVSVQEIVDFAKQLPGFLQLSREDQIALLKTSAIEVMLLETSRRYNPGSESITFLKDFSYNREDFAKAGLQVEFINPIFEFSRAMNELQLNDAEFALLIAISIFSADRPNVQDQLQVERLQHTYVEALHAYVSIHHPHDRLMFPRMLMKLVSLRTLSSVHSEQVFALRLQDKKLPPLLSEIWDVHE
Sequence of Transcriptional activator Myb (Homo sapiens) (P10242 whole entry, looked up): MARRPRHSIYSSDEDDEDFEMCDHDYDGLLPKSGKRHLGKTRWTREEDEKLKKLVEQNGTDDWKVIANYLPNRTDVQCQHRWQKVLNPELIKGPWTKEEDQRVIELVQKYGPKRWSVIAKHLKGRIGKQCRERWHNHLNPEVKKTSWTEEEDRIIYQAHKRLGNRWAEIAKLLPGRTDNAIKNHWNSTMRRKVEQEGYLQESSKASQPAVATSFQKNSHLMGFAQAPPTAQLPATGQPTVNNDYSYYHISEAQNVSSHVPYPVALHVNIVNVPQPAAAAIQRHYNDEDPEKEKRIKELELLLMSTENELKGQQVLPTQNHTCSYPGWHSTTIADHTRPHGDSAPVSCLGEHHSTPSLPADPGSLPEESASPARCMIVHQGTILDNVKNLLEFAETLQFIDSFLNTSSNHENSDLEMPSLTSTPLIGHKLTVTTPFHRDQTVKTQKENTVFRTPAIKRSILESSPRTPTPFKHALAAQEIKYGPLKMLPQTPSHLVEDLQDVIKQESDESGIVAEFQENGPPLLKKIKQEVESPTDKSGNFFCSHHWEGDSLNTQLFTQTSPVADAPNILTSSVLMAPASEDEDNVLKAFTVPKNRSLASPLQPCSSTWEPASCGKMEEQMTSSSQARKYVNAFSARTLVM
Sequence of Bile acid receptor (Homo sapiens) (Q96RI1 whole entry, looked up, the tested form may be a part): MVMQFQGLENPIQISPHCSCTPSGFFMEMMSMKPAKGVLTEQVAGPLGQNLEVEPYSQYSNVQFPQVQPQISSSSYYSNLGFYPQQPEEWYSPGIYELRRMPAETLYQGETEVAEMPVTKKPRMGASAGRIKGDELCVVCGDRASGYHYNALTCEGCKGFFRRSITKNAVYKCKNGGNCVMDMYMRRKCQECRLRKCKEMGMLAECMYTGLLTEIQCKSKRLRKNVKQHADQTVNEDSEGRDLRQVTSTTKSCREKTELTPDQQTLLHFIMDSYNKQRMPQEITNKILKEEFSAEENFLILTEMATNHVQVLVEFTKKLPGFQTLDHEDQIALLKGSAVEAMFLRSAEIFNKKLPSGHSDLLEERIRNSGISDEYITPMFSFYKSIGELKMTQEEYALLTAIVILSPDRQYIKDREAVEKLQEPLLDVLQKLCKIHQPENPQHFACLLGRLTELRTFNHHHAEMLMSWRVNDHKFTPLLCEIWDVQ
Sequence of Oxysterols receptor LXR-beta (Homo sapiens) (P55055 whole entry, looked up, the tested form may be a part): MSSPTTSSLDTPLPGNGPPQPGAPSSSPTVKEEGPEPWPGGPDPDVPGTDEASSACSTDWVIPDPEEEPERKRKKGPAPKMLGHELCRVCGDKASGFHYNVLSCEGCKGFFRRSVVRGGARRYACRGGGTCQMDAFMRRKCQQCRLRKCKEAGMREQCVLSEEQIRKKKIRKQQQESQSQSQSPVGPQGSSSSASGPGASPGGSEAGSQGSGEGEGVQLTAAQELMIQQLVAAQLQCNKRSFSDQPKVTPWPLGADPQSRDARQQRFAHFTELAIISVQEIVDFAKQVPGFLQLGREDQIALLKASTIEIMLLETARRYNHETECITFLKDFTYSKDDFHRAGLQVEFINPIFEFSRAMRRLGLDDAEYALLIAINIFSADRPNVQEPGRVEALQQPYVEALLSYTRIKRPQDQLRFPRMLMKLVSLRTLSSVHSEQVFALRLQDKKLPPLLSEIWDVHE
Sequence of Cellular tumor antigen p53 (Homo sapiens) (P04637 whole entry, looked up): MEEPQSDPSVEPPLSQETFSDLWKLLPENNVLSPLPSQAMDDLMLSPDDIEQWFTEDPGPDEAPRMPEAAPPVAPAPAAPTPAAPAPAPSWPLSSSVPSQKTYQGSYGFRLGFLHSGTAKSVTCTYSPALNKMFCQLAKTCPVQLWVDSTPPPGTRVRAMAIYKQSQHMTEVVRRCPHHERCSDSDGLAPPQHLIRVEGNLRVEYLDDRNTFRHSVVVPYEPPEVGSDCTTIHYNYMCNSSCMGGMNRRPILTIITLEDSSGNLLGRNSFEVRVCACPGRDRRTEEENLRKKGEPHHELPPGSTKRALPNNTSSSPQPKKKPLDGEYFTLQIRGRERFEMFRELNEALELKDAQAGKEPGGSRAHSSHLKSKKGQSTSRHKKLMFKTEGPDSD
Sequence of Nuclear respiratory factor 1 (Homo sapiens) (Q16656 whole entry, looked up): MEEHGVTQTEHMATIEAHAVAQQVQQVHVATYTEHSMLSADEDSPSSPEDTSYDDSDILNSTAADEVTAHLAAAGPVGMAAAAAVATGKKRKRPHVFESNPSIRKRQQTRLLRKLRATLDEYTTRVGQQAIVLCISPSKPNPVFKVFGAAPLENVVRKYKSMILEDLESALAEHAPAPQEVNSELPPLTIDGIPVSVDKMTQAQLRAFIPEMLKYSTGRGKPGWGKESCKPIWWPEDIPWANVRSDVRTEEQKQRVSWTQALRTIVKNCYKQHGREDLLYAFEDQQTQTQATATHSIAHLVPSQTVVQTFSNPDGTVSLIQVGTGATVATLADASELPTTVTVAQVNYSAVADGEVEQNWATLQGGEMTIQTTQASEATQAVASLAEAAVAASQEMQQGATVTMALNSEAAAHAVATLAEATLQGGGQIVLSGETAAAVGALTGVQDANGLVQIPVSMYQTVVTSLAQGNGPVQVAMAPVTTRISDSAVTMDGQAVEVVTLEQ
Sequence of human Peroxisome Proliferator-activated Receptor alpha (PPARa), PPARA (gene 5465) (Q07869 whole entry, looked up, the tested form may be a part): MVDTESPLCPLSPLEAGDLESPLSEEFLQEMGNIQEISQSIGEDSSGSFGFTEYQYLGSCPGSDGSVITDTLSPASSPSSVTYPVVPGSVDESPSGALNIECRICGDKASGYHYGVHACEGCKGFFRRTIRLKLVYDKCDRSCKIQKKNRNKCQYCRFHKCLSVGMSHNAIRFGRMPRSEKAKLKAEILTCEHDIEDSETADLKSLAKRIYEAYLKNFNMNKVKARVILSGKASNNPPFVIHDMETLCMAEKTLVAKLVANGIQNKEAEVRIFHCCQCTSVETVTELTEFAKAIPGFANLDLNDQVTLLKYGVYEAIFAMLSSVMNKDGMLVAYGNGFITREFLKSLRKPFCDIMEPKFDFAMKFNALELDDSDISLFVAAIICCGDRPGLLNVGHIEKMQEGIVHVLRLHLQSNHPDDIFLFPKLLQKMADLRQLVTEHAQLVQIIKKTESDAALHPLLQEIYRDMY

For orientation: AC50 means the midpoint of the concentration-response curve, whichever way the signal moves. `Cc1cccc(N)c1N`: the compound was called inactive in assay [1], in assay [2], in assay [3], in [4], in assay [5] and in assay [6]. The compound was called inactive in [7], in assay [8], in assay [9], in assay [10], in [11] and in assay [14]. Further, the result in [15], in [17] and in [18] was inactive. In addition, the AC50 is 21.6 µM (active) in assay [12], 167 µM (active) in [13] and 16 µM (active) in assay [16].
In the case of `ClC1=C(Cl)C2(Cl)C3C(Cl)C=CC3C1(Cl)C2(Cl)Cl` (stereo not drawn), the compound was classed as inactive in assay [1], in assay [19], in [4], in assay [5], in [7] and in assay [8]. In addition, in [12], the outcome was inactive. Moreover, the AC50 is 186 µM (active) in assay [9]; 100 µM (active) in assay [10]; 100 µM (active) in [11]; 149 µM (active) in [13]; 100 µM (active) in assay [14]; 26.9 µM (active) in assay [15]. In addition, the half-maximal activity concentration (AC50) was 30.8 µM (active) in [16] and 29.9 µM (active) in assay [17].
In the case of `CCCCOC(=O)c1ccccc1C(=O)OCc1ccccc1`, the compound was called inactive in assay [1], in assay [3], in assay [4], in assay [5], in assay [7] and in [8]. In addition, the result in [9], in assay [10], in [11], in assay [13], in assay [14] and in assay [16] was inactive. Further, the result in [17] and in [18] was inactive. Besides, the AC50 in [12] is 48.3 µM (active).
Consider `CC(C)COC(=O)c1ccccc1C(=O)OCC(C)C`, for which the outcome in [1], in [2], in assay [4], in [5], in assay [6] and in [7] was inactive. Besides, the call in assay [8], in [9], in assay [10], in assay [20], in assay [17] and in [18] was inactive. In addition, the AC50 in assay [12] was 36 µM (active); in [13], 83 µM (active); in assay [16], 26.8 µM (active).
For `CCC[CH2][Sn]([Cl])([CH2]CCC)[CH2]CCC`, the AC50 in assay [1] is 1.24 µM (active); in assay [6] it was 0.0336 µM (active); in [11], 0.601 µM (active); in [12], 0.281 µM (active); in assay [14], 0.771 µM (active); in assay [15] it was 0.148 µM (active). Besides, the AC50 in assay [16] and in assay [17] was 0.148 µM (active) in each case. Further, the result in assay [2], in [19], in assay [4], in assay [7], in [8] and in assay [9] was inactive. The compound was classed as inactive in assay [10] and in assay [13].
For the compound `Clc1ccc(C(c2ccc(Cl)cc2)C(Cl)(Cl)Cl)cc1`, the compound was called inactive in [1], in [19], in assay [4], in assay [5], in assay [6] and in assay [7]. Moreover, the call in assay [8], in [10], in assay [11], in [13] and in [14] was inactive. Besides, the half-maximal activity concentration (AC50) is 42.1 µM (active) in [9]; 36.4 µM (active) in assay [12]; 27.7 µM (active) in assay [15]; 15.2 µM (active) in [20]; 27.5 µM (active) in assay [16]; 30.1 µM (active) in assay [17].
Regarding `OCCCl`, the compound was classed as inactive in [1], in assay [2], in assay [3], in [19], in assay [4] and in [7]. Further, the result in assay [8], in [9], in [10], in [12], in [13] and in assay [14] was inactive. Also, the outcome in [15], in [20], in assay [16], in assay [17] and in assay [18] was inactive.

The record behind these values is PubChem BioAssay (EPA / NIEHS).
